Shown is part of a subset that was picked to be rich in hits.
Tb PFK inh: blocks T. brucei phosphofructokinase; O15648; T. brucei PFK, ADP-Glo luminescence; Potency, µM (series often up to 57.5 µM), without a hit: at the top dose activity, negative = inhibition, actives largely listed as inhibitors; 330,000 compounds, 0.17% hits;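 also: potency is read from the fitted curve at half-maximal effect; 0% = uninhibited 1x PFK enzyme wells and -100% = no-enzyme wells; nearly all actives have a fitted effect of over 60% in size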
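Activity is normalized to no-enzyme wells (full inhibition) and 1.25 nM enzyme wells (no inhibition). Reaction: 0.5 mM F6P, 0.1 mM ATP, 45 min RT, ADP-Glo luminescence; concentration-response curves fitted and classed by quality.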
PI5P4Ka inh: inhibitors of human PI5P4K alpha; PI5P4Kalpha enzyme, ADP-Glo luminescence, 60 min; stronger effect = lower value; max response, %; 330,000 compounds, 1.2% hits; AID 652105; active = max response of -50% or lower; inconclusive = between -30% and -50%; inactive = -30% or higher; also: value at the top dose of about 77 µM
Target sequence (P48426 whole entry, looked up): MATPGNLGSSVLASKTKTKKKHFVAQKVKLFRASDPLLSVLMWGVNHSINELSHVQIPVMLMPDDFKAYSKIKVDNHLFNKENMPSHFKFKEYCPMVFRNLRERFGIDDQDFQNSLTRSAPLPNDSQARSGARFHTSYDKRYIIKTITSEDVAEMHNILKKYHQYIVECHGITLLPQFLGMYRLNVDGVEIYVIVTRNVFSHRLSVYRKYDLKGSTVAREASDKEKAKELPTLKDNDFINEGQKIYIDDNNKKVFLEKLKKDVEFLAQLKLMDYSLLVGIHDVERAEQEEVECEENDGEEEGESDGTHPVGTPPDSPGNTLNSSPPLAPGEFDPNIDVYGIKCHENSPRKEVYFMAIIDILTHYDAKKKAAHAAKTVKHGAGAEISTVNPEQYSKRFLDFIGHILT
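Compounds were pin-transferred onto PI5P4Kalpha and substrate in HEPES pH 7.4 buffer with EGTA, CHAPS and 5% DMSO. ATP (5 microM final) started the reaction, which ran 60 minutes at room temperature before ADP-Glo detection.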
Tb PGK inh: blocks T. brucei phosphoglycerate kinase; P07378; PGK/GAPDH coupled, Kinase-Glo luminescence, 60 min; Potency, µM (highest dose often 57.5 µM), for the others: at the highest dose activity change, negative = inhibition, most hits filed as inhibitors; 380,000 compounds, 0.043% hits; also: potency is read from the fitted curve at half-maximal effect; nearly all actives have a fitted effect of over 60% in size
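Luminescent ATP detection (Kinase-Glo Plus) follows a 60-minute room-temperature incubation, with wells lacking PGK as controls. Buffer: 100 mM TEA (pH 7.6), 5 mM MgCl2, 0.01% Tween-20. Coupling enzyme GAPDH (100 nM final) supplies unstable 1,3-BPG in-well.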
Pin1 inh: blocks the human prolyl isomerase Pin1. Pin1 FP peptide displacement, HiFluor488, 10 min. Potency, µM (series often up to 115 µM), for the others: top-dose activity, negative = inhibition, usual class: inhibitors. 390,000 compounds, 0.009% hits; active = well fitted inhibition curve with a large enough effect in the polarisation, with a control signal flat, not every such curve was filed as active; inconclusive = small, poorly fitted or top-dose-only effect, or effect the other way, or a change in a side signal; inactive = no such curve, though single readings can be large or run the other way; the % refers to the polarisation; also: potency is read from the fitted curve at half-maximal effect
Target sequence (Q13526 whole entry, looked up): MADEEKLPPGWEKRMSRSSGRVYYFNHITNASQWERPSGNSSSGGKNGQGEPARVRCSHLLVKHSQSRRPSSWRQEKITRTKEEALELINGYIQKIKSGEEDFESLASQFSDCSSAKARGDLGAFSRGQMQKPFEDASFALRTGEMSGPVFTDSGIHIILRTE
PI4K2A block: PI4K2A (human) kinase inhibition; activity change, negative = inhibition, % at 76.9 µM; 420,000 compounds, 0.13% hits; Q9BTU6; purified PI4K2A, ADP-Glo luminescence, 1 h; stronger effect = lower value; in the data active = activity change below about -50%; inconclusive = mostly about -30% to -49%;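 also: -100% = wells without enzyme as full effect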
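ADP-Glo luminescence measured ADP generated by PI4K2A enzyme (4 ug/mL before mixing) with 1.2 mM PI substrate (pre-mix) and 300 microM ATP (pre-mix). Tris pH7.5 buffer with MgCl2, Triton X-100; 1 h reaction at ambient temperature.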
Starred values were filed as active, the others as inactive. Unless noted, calls follow the shape of the dose curve; as a rule, active = well fitted curve in the direction sought with a large enough effect; inconclusive = small, poorly fitted or top-dose-only effect, or another doubt; inactive = no such curve, though single readings can be large; an effect the other way counts as inactive or inconclusive. Unless noted, % is scaled to controls: 0 for no effect and ±100 for the full control effect.

CCn1cc(C(=O)NC(=S)Nc2ccccc2Br)cn1 was read as Tb PFK inh 2%, PI5P4Ka inh -60*, Tb PGK inh -2%, Pin1 inh 0% and PI4K2A block -5.
COc1ccc(C(=O)Nc2cccc(OC(=O)c3ccc(C)c(C)c3)c2)cc1 was read as Tb PFK inh 3%, PI5P4Ka inh 8, Tb PGK inh -1%, Pin1 inh 15% and PI4K2A block 2.
`CCOC1=C2[C@H](c3ccccc3Cl)N(S(=O)(=O)c3ccc(C)cc3)C[C@H]2C(C#N)(C#N)C(C#N)(C#N)C1` gave PI5P4Ka inh -62* and PI4K2A block -4.
`N#C/C(=C\c1ccc([N+](=O)[O-])o1)C(=O)Nc1ccc(F)cc1` gave Tb PFK inh -27%, PI5P4Ka inh -84*, Tb PGK inh 6%, Pin1 inh inconclusive and PI4K2A block -17.
`Oc1c(Cl)cc(Cl)cc1C=Nc1ccc(N2CCOCC2)cc1` gave Tb PFK inh -5%, PI5P4Ka inh 3, Tb PGK inh 0%, Pin1 inh inconclusive and PI4K2A block 0.
`Cc1cc(C(=O)Nc2cccc3c2O[C@@H](CN(C)S(=O)(=O)c2ccccc2)[C@H](C)CN([C@@H](C)CO)C3=O)n(C)n1` gave Tb PFK inh 1%, PI5P4Ka inh -1, Tb PGK inh 8%, Pin1 inh -8% and PI4K2A block 0.
Screening S=C(Nc1ccccc1)OC1CCC12CCC(c1ccccc1)CC2 (stereo not drawn) returned PI4K2A block -6.
For Oc1ccc(C=Nc2ccc(N3CCOCC3)cc2)c(O)c1 the results were Tb PFK inh 6%, PI5P4Ka inh -60*, Tb PGK inh -28%, Pin1 inh 93% and PI4K2A block -9.
Screening CC(C)(C)OC(=O)CC(=O)NNC(=O)c1cc2ccccc2[nH]1 returned Pin1 inh -7%.
`CCSc1nnc(NC(=O)CSc2sc3c(O)cc(=O)[nH]c3c2C#N)s1` gave Tb PFK inh 1%, PI5P4Ka inh -102*, Tb PGK inh inconclusive, Pin1 inh inconclusive and PI4K2A block -6.
`CC1=Nc2ccccc2/C1=C/c1sc(=N)n(-c2nccs2)c1O` gave Tb PFK inh 0%, PI5P4Ka inh -70*, Tb PGK inh 3%, Pin1 inh inconclusive and PI4K2A block 4.
Screening COc1ccc(S(=O)(=O)N(C(=O)C(C)C)c2ccc3oc(=O)sc3c2)cc1 returned Tb PFK inh 2%, Tb PGK inh inactive, Pin1 inh 2% and PI4K2A block 1.
`NC(=O)N[C@@H](CCC(=O)O)C(=O)O` gave PI4K2A block -1.
CCCOC(=O)c1cc(-c2ccc(/C=C3/C(=O)N(C)C(=O)C(C#N)=C3C)o2)ccc1Cl was read as PI5P4Ka inh -58*, Tb PGK inh -7%, Pin1 inh 3% and PI4K2A block -13.
CCOC(=O)c1nc2sc3c(c2c(=O)[nH]1)CCCC3 was read as Tb PFK inh -10%, PI5P4Ka inh -13, Tb PGK inh 4%, Pin1 inh 4% and PI4K2A block 3.
For CCOC(=O)/C=C1\NC(=O)CS1 the results were Tb PFK inh -4%, PI5P4Ka inh -1, Tb PGK inh -9%, Pin1 inh 0% and PI4K2A block 3.
C=CCn1c(SCC(=O)c2ccc(CNC(C)=O)o2)nc2scc(C3CC3)c2c1=O was read as Tb PFK inh -25%, PI5P4Ka inh -56*, Tb PGK inh -6%, Pin1 inh inconclusive and PI4K2A block -17.
For O=C(O)C1=C(C(=O)O)C2C=CC1C2 the results were PI5P4Ka inh -9, Tb PGK inh 11µM*, Pin1 inh -2% and PI4K2A block 1.
`Cc1nc(SCC(N)=O)c([N+](=O)[O-])[nH]1` gave Tb PFK inh 1%, PI5P4Ka inh 1, Tb PGK inh 0%, Pin1 inh -1% and PI4K2A block -2.
CCOC(=O)C1=C(C)N(CCCC(=O)O)C(=O)NC1C(CC)CC (stereo not drawn) was read as PI5P4Ka inh -58*, Tb PGK inh 7%, Pin1 inh -1% and PI4K2A block 1.
Screening NC(=O)C1CCN(c2ncnc(-c3ccc4c(c3)OCCCO4)n2)CC1 returned Pin1 inh 1%.
`Cc1cc(NC(=O)CSCC(=O)OCC(=O)c2cccc(Br)c2)no1` gave Tb PFK inh -3%, PI5P4Ka inh -62*, Tb PGK inh inactive, Pin1 inh 4% and PI4K2A block -5.
`Cc1nc(-c2ccc([S+](=O)([O-])N3CCN([S+](=O)([O-])c4c(F)cccc4F)CC3)s2)cs1` gave Pin1 inh 8%.
COc1ccc(CC(=O)N/N=C\c2cc(Br)c(O)c(Br)c2)cc1 was read as Tb PFK inh -26%, PI5P4Ka inh -68*, Tb PGK inh -6%, Pin1 inh 0% and PI4K2A block -2.
Cc1ccc(/C=C(\C#N)C(=O)Nc2ccc(Br)cc2)o1 was read as Pin1 inh inconclusive and PI4K2A block -1.
Screening CC(=O)Oc1ccc(/C=C2/CCc3ccccc3C2=O)cc1 returned Tb PFK inh -22%, PI5P4Ka inh inconclusive, Tb PGK inh inconclusive, Pin1 inh 0% and PI4K2A block -79*.
Screening COc1ccc(N2CCN(CCCNC(=O)Cc3ccc(C(F)(F)F)cc3)CC2)cc1 returned PI4K2A block -2.
Screening Cc1cc(/C=N/NC(=O)c2ccncc2)c(C)n1-c1ccccc1 returned Tb PFK inh -6%, PI5P4Ka inh -1, Tb PGK inh 0%, Pin1 inh -1% and PI4K2A block -2.
For CC1CCCCC1NC(=O)COC(=O)c1c2c(nc3ccccc13)/C(=C/c1ccco1)CC2 (stereo not drawn) the results were Tb PFK inh -16%, PI5P4Ka inh -83*, Tb PGK inh -10% and PI4K2A block inconclusive.
Screening COc1ccc(C2Nc3ccc(Cl)cc3C(=O)N2Cc2ccccc2)cc1COc1ccc(NC(C)=O)cc1 (stereo not drawn) returned Pin1 inh -1%.
Screening O=C1C=CC(=Nc2ccc3c(c2)C(=O)c2ccccc2-3)O1 returned PI5P4Ka inh -58*, Tb PGK inh -4%, Pin1 inh inconclusive and PI4K2A block 0.
For O=C(Cn1ncc(Cl)c(Cl)c1=O)Nc1ccc2c(c1)OCO2 the results were Tb PFK inh 10%, PI5P4Ka inh -52*, Tb PGK inh -11%, Pin1 inh inconclusive and PI4K2A block -26.
Screening Cc1ccc2nc3c(cc2c1)CN(Cc1ccco1)C(=NCC1CCCO1)S3 (stereo not drawn) returned Tb PFK inh 3%, PI5P4Ka inh -19, Tb PGK inh 3%, Pin1 inh 10% and PI4K2A block 6.
